# Sfp PPTase inh: qHTS Assay for Inhibitors of Bacillus subtilis Sfp phosphopantetheinyl transferase (PPTase). Biochemical Sfp PPTase activity, qHTS. Potency, µM, for the others: largest response in the series, negative = inhibition, usual class: inhibitors. actives 3.5% (n = 310,000). AID 1490, 2009;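 further: the enzyme is Sfp with the accession as filed and its product quenches rhodamine fluorescence; 0% = enzyme reaction without inhibitor and -100% = no enzyme wells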
#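 Reaction rates are the 30-min fluorescence difference (ex 525, em 598 nm) in wells containing 15 nM Sfp, 5 uM rhodamine-CoA and 12.5 uM BHQ-2-YbbR at pH 7.6 with 10 mM MgCl2.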
# JMJD2A Tudor inh: qHTS Assay for Inhibitors of JMJD2A-Tudor Domain; AID 504339, 2011; actives 4.4% (n = 390,000); AlphaScreen JMJD2A-Tudor / H3K4me3 peptide binding; Potency, µM (doses to about 114 µM), for inactives: at the top dose activity change, negative = inhibition, most hits filed as inhibitors; Lysine-specific demethylase 4A (Homo sapiens), O75164; further: on the % scale 0 is the no-effect control and ±100 the full control effect; nearly all actives have a fitted effect of over 50% in size
# BAZ2B inh: qHTS Assay for Inhibitors of BAZ2B; AID 504333, 2011; Potency, µM (titrated, usually from 114 µM), for inactives: at the highest dose activity change, negative = inhibition, hits mostly inhibitors; Bromodomain adjacent to zinc finger domain protein 2B (Homo sapiens), Q9UIF8; AlphaScreen BAZ2B-H3K14Ac peptide displacement; actives 4.4% (n = 360,000); further: on the % scale 0 is the no-effect control and ±100 the full control effect; nearly all actives have a fitted effect of over 60% in size
#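 Multi-concentration screen (max 110 uM) measuring displacement of acetylated histone H3 peptide from BAZ2B by AlphaScreen, using 50 nM protein, 50 nM peptide and 10 ug/mL streptavidin donor plus Ni-chelate acceptor beads.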
# HP1b binding inh: HTS for Inhibitors of HP1-beta Chromodomain Interactions with Methylated Histone Tails | AlphaScreen HP1-beta / biotin-H3K9me3 peptide binding | Potency, µM (titrated, usually from 114 µM), for inactives: at the highest dose activity change, negative = inhibition, most hits filed as inhibitors | actives 0.56% (n = 390,000); further: nearly all actives have a fitted effect of over 70% in size
# Target sequence (P83916 whole entry, looked up): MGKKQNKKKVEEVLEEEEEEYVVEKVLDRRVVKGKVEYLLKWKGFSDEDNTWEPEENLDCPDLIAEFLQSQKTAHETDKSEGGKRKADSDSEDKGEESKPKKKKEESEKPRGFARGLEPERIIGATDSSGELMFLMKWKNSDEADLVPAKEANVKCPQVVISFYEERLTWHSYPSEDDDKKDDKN
#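 HP1-beta protein (50 nM final) preincubated 30 min at room temperature with biotinylated H3(1-18)K9me3 peptide (50 nM) in PBS pH 7.4, 0.01% Tween-20, then compound added for 30 min. AlphaScreen streptavidin donor/nickel chelate acceptor beads (10 ug/mL final), 30 min dark, luminescence read.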
# G9a inh: qHTS Assay for Inhibitors of Histone Lysine Methyltransferase G9a; Histone-lysine N-methyltransferase EHMT2 (Homo sapiens), Q96KQ7; G9a H3K9 monomethylation, AlphaScreen, 2 h; Potency, µM (series often up to 102 µM), without a hit: at the top dose activity, negative = inhibition, actives largely listed as inhibitors; actives 8.8% (n = 350,000); further: on the % scale 0 is the no-effect control and ±100 the full control effect; nearly all actives have a fitted effect of over 75% in size
# Target sequence (Q96KQ7 913-1193 limits assumed): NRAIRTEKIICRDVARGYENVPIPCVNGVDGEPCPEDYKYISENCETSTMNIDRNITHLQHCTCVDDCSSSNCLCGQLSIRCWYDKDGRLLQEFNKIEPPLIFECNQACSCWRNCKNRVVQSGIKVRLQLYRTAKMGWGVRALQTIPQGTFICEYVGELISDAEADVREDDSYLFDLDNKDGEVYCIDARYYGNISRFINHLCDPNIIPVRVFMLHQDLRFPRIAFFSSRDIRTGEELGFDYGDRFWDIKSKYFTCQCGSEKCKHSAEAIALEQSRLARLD
#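 AlphaScreen read-out: biotin-H3K9 peptide (500 nM) methylation by 20 nM enzyme with 20 uM SAM, 2 h at room temperature after 15 min compound preincubation; anti-monomethyl H3K9 antibody plus donor/acceptor beads, 10 min dark.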
# ALOX12 inh: Primary qHTS assay for inhibitors of human arachidonate 12S-lipoxygenase (ALOX12): Round 2 | Polyunsaturated fatty acid lipoxygenase ALOX12 (Homo sapiens), P18054 | purified 12hLO, xylenol orange hydroperoxide absorbance | actives 1.1% (n = 580,000) | Potency, µM (highest dose often 108 µM), inactives show top-dose activity change, negative = inhibition, hits mostly inhibitors; further: on the % scale 0 is the no-effect control and ±100 the full control effect
#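 Purified human 12hLO at 150 nM in 25 mM Hepes, 0.01% Triton X-100, pH 7.0, preincubated 15 min at room temperature with compound. Reaction started with 40 uM arachidonic acid, 30 min at room temperature. Hydroperoxide measured by Fe-xylenol orange, 573/405 nm absorbance ratio.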
# The depositor's hits bear a star; ? = inconclusive; · = no result given; ! = not confirmed by another sample; [ ] = another dose, or the depositor's remark. This is a sample that favours compounds with a hit; in the whole collection about 8.7% have one here. The call rests on the fitted dose curve; in most records, active means well fitted curve in the direction sought with a large enough effect; inconclusive means small, poorly fitted or top-dose-only effect, or another doubt; inactive means no such curve, though single readings can be large; an effect the other way counts as inactive or inconclusive. Potency means the concentration at half of the fitted maximal effect.
SMILES,Sfp PPTase inh,JMJD2A Tudor inh,BAZ2B inh,HP1b binding inh,G9a inh,ALOX12 inh
O=C(O)/C=C/C(=O)N1CCN(C(=O)/C=C/C(=O)O)CC1,2%,?,-5%,-11%,-20%[59 µM],?
CCOC(=O)CNCCC(=O)c1ccc(Br)cc1,-13%,?,?,22%,7.1µM*,28µM*
C#CCOCCOCCOCCNc1nc(N2CCN(C(=O)[C@H](CCCN=C(N)N)n3cc(C(N)[C@@H](C)CC)nn3)CC2)nc(N2CCN(C(=O)[C@H](CCC(=O)O)n3cc([C@@H](N)CC(N)=O)nn3)CC2)n1 (stereo partly drawn),·,50µM*,·,14%,·,14%
O=C(NC(=S)Nc1ccc(N2CCCCC2)c(Cl)c1)c1ccc2c(c1)OCCO2,11%,?,?,-19%,-43%[12.7 µM],22µM*
O=C(c1ccc(Cl)cc1)N1CCC2(CC1)Cc1ccccc1NC2=O,·,·,·,·,·,-2%
COC(=O)CSc1nnc(-c2ccco2)n1Cc1ccco1,22µM*,-5%,·,30%,?,0%
Cc1ccc(OC(C)C(=O)N2CC(C)CC(C)C2)cc1 (stereo not drawn),·,·,·,·,·,1%
CC(O)c1cc2n(n1)CCN(C(=O)CN1CCCN(C)CC1)C2 (stereo not drawn),·,·,·,·,·,25%
Cc1cc(-c2n[nH]c(=S)n2/N=C/C=C/c2ccco2)n[nH]1,56µM*,2.8µM*,50µM*,4%,2.5µM*,?
NC1CCC(NC(=O)C2CCCN(C3CCN(CCc4ccccc4)CC3)C2)CC1 (stereo not drawn),·,·,·,·,·,8%
CCOC(=O)CSc1nc(-c2ccccn2)ncc1OC,3%,71µM*,25µM*,27%,?,6%
O=C(CN1C(=O)/C(=C/c2ccco2)SC1=S)NC1CCS(=O)(=O)C1 (stereo not drawn),25µM*,?,?,-34%,40µM*,?
COc1ccc(C(=O)NNC(=S)NC(=O)c2ccc(Br)o2)cc1OC,20%,-21%,-4%,5%,-45%,-23%
CCOc1ccc(S(=O)(=O)Nc2cccc(CC)c2)c2cccnc12,·,·,·,·,·,-14%
O=C(O)CCCCCn1c(SCC(=O)c2ccc(O)c(O)c2)nc2ccsc2c1=O,-13%,?,?,-2%,79µM*,?
CC(Sc1nnc(-c2cccs2)n1-c1ccccc1)C(=O)Nc1ccc2c(c1)OCO2 (stereo not drawn),·,·,·,·,·,-22%
CN(Cc1cccc(Cl)c1Cl)S(=O)(=O)c1cn(C)c(=O)n(C)c1=O,·,·,·,·,·,-3%
Cc1ccc(N2CCN(c3ccc(C)cc3)C2c2cccnc2)cc1,-4%,40µM*,35µM*,?,-20%[12.7 µM],-16%
CCCN1CCN(S(=O)(=O)c2ccc(-n3cnnn3)cc2)CC1,1%,3%,-19%,23%,50µM*,-1%
O=C(NCCCN1CCCC1=O)c1ccc(-c2ncc3cnc(-c4ccccc4)cn23)cc1,·,·,·,·,·,-36%
O=C(c1nn2c(C(F)(F)F)cc(-c3ccco3)nc2c1Br)N1CCCc2ccccc21,-19%,-13%[57.1 µM],2%,1%,18µM*,?
Nc1ccc2[nH]c(=S)[nH]c2c1,·,-5%,·,4%[57 µM],·,?
CCc1c(C)sc(NC(=O)Cc2ccccc2Cl)c1C#N,·,·,·,·,·,-6%
CCN(CC)CCCNc1cc(C)nc2cc(-c3cccs3)nn12,21%,-15%,-37%,28%,45µM*,-10%
CSc1ccc(-c2sc(Nc3ccccc3)n[n+]2-c2ccccc2)cc1,?,56µM*,45µM*,-27%,35µM*,·
SMILES,Sfp PPTase inh,JMJD2A Tudor inh,BAZ2B inh,HP1b binding inh,G9a inh,ALOX12 inh
O=S(=O)(c1ccccc1)N1CCN(CCO)CC1,-3%,-10%,10%,45%,·,14%
S=c1[nH]nc(CCSCc2ccccc2)n1-c1ccccc1,-9%,40µM*,?,11%,3.5µM*,?
O=C1CC2(CCN(C(=O)c3ccccn3)C2)Nc2ccccc2N1 (stereo not drawn),·,·,·,·,·,-3%[6.33 µM]
CCN(CCN(C)C)C(=O)c1cn(CC2COc3ccccc3O2)nn1 (stereo not drawn),·,·,·,·,·,64%
CCOc1ccccc1C1CC(=O)NC(SCC(=O)Nc2nccs2)=C1C#N (stereo not drawn),?,-15%,-12%,34%,14µM*,-35%
CC1(C)CNc2cc(N)ccc2S1,-9%,45µM*,45µM*,?,3.5µM*,?
COc1ccc2[nH]c(C(=O)O)c(NS(=O)(=O)c3ccc(F)cc3)c2c1,10%,-16%,-19%,45%,?,19%
CCn1c(=O)cc(SCC(=O)N2CCN(C3CCCCC3)CC2)c2ccccc21,6%,-11%,2%,24%,-6%[59 µM],-7%
CC(=O)c1c(COC(=O)c2ccncc2)nc2ccccc2[n+]1[O-],11%,-2%,40µM*,10%,1µM*,-7%
CC(C)CCNC(=O)c1cc2n(n1)CC(C)(C(=O)NCCC(C)C)N(C)C2=O (stereo not drawn),·,·,·,·,·,-3%
Cc1cc2c(cc1S(=O)(=O)CCC(=O)N(C)Cc1ccccc1)OCC(=O)N2,1%,20µM*!,13µM*!,?,11µM*,28%
Fc1ccc(CNCCN2CCCC2)cc1F,·,·,·,·,·,-20%
COc1ccc(N2CC(C(=O)Nc3nnc(SCC(=O)c4ccccc4)s3)CC2=O)cc1 (stereo not drawn),28µM*,-16%,-2%,11%,13µM*,-14%
O=C(CCl)Nc1cc(SCC(O)CO)cc([N+](=O)[O-])c1 (stereo not drawn),71µM*,-24%,-36%,46%,50µM*,?
COc1ccc(/C(O)=C2/C(=O)C(=O)N(CCCC(=O)O)C2c2ccc(OC)c(OC)c2)cc1 (stereo not drawn),5%,-10%,4%,8%,-2%[0.0925 µM],?
O=C(NC(=S)Nc1ccccc1N1CCOCC1)c1ccc([N+](=O)[O-])cc1,8%,-14%,?,?,8%[59 µM],8%
Cc1ccc(-n2c(Cc3cccn3C)nnc2SCC(=O)Nc2ccc3c(c2)OCO3)cc1,-2%,45µM*,45µM*,?,?,7%
CC(C)[C@H](NC(=O)c1ccccc1)C(=O)OCc1nc2scc(-c3ccccc3)c2c(=O)[nH]1,1%,16%,-29%,20%,-6%[12.7 µM],-10%
Cn1c(=O)c(=O)n(C)c2cc(N3CCOCC3)c(NS(=O)(=O)c3ccc([N+](=O)[O-])cc3)cc21,50µM*,?,79µM*,13%,?,?
COc1ccc(/C=C/C(=O)c2ccc(Cl)s2)cc1O,-2%,-23%,-33%,-8%,?,?
CCc1ccc2nc(N3C(=O)C(O)=C(C(=O)c4ccco4)C3c3cccs3)sc2c1 (stereo not drawn),-16%,?,50µM*,?,?,·
